# Results published in PubChem BioAssay.
# A number with no mark means an inactive call. For part of these data: Measured potencies and affinities stand elsewhere. Activity calls are given as the source filed them. Unless noted, the rule behind the calls is not given here.
# Experiments:
# [1] = antimalarial activity against Dd2 strain (AID 2302;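 active = growth inhibition above 50% at the single 2 µM test dose, taken to imply half-maximal potency below 2 µM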;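 note: 0% = DMSO untreated growth and 100% = chloroquine plus artemisinin killed control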); conditions: P. falciparum Dd2 in RBCs, LDH growth readout, 72 h; at 2 µM; hits give high values
# [2] = human hepatoma cell viability loss – ATP luminescence, cytotoxicity control for P. falciparum antimalarial project, primary screen (AID 2303;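 active = inhibition above 50%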;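 note: 0% = DMSO wells and 100% = digitonin-killed cells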); conditions: HepG2 viability, 24-48 h, at 10 µM, hits give high values
# [3] = target: L-lactate dehydrogenase (Plasmodium falciparum (isolate CDC / Honduras)) (UniProt Q27743); assay: PfLDH activity inhibition – cell lysate, 3D7 strain, counter-screen for P. falciparum growth inhibition project (AID 2304);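 note: 0% = vehicle and 100% = reference inhibitor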; conditions: P. falciparum 3D7 crude extract, LDH APAD/NBT absorbance; at 2 µM; hits give high values
# [4] = inhibition of 3D7 malaria parasite growth – strain 3D7 (AID 2306);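 note: 0% = DMSO wells and 100% = chloroquine plus artemisinin control wells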; conditions: P. falciparum 3D7 erythrocytic growth, LDH absorbance, 72 h; at 2 µM; hits give high values
# [5] = target: Calcium-dependent protein kinase 1 (Plasmodium falciparum (isolate 3D7)) (UniProt P62344); assay: PfCDPK1 kinase inhibitors, biochemical, TCAMS library (AID 1159585; cut-off not given, nearly all actives have IC50 up to about 0.98 µM;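 note: inhibitors leave more ATP so luminescence rises with inhibition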); conditions: recombinant PfCDPK1, Kinase-Glo ATP depletion luminescence
# [6] = target: Plasmodium falciparum protein kinase 6 (PK6, PF3D7_1337100) (UniProt Q8IDW1); assay: PfPK6 kinase inhibitors, biochemical, TCAMS library (AID 1159586); conditions: recombinant PfPK6, Kinase-Glo ATP depletion luminescence
# [7] = target: Protein kinase 7 (PK7), Plasmodium falciparum 3D7 (PF3D7_0213400) (UniProt Q7YTF7); assay: inhibition of Plasmodium PK7 catalytic activity – biochemical, TCAMS antimalarial set, Kinase-Glo luminescence (AID 1159587); conditions: recombinant PfPK7, Kinase-Glo ATP depletion luminescence
# [8] = target: Calcium-dependent protein kinase 4 (Plasmodium falciparum (isolate 3D7)) (UniProt Q8IBS5); assay: PfCDPK4 kinase inhibitors, biochemical, TCAMS library (AID 1159588; cut-off not given, nearly all actives have IC50 up to about 0.91 µM); conditions: recombinant PfCDPK4, Kinase-Glo ATP depletion luminescence
# Calcium-dependent protein kinase 4 (Plasmodium falciparum (isolate 3D7)), sequence (Q8IBS5 whole entry, looked up): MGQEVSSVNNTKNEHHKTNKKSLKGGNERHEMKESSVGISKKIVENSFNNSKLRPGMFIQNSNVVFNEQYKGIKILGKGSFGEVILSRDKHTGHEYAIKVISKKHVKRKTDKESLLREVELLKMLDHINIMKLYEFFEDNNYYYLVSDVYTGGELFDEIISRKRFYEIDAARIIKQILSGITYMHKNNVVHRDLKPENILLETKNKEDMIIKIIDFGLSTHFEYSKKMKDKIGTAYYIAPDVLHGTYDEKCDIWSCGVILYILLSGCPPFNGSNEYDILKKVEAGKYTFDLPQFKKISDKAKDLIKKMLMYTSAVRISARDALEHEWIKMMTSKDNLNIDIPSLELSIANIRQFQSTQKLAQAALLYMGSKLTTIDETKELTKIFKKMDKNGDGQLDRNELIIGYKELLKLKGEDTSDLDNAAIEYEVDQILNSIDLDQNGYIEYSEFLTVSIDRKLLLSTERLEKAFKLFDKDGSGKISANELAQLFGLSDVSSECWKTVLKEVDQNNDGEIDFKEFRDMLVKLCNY
# L-lactate dehydrogenase (Plasmodium falciparum (isolate CDC / Honduras)), sequence (Q27743 whole entry, looked up): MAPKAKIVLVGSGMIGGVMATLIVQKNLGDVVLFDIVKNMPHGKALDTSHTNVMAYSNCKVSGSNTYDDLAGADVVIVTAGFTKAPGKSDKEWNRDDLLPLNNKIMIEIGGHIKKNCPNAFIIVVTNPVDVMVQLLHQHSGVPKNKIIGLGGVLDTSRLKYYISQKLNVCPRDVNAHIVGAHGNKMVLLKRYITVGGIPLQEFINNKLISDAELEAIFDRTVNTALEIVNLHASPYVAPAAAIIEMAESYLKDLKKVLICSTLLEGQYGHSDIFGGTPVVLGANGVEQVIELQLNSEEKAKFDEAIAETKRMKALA
# Protein kinase 7 (PK7), Plasmodium falciparum 3D7 (PF3D7_0213400), sequence (Q7YTF7 1-343): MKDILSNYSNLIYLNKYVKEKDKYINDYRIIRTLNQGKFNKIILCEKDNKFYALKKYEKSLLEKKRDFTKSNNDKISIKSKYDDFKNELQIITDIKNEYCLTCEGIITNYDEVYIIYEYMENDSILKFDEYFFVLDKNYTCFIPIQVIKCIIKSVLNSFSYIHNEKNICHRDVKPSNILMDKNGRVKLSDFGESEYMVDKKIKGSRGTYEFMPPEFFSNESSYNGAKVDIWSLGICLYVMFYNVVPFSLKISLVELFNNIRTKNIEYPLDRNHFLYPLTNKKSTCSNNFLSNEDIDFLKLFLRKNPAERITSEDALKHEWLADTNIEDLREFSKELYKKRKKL
# Calcium-dependent protein kinase 1 (Plasmodium falciparum (isolate 3D7)), sequence (P62344 whole entry, looked up): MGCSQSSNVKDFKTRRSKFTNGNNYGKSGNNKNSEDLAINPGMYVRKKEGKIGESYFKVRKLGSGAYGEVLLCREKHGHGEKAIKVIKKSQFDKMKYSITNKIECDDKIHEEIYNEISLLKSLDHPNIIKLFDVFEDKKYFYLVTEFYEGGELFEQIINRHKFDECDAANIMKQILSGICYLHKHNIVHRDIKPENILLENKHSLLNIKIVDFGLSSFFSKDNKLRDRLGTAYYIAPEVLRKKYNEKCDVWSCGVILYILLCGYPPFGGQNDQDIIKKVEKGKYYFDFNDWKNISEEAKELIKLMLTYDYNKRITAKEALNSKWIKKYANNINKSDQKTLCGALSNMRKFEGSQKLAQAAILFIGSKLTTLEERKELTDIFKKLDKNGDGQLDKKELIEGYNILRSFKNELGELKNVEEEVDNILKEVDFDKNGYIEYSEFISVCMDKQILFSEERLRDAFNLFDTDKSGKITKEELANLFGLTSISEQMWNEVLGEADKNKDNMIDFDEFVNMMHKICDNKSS
# Plasmodium falciparum protein kinase 6 (PK6, PF3D7_1337100), sequence (Q8IDW1 1-305): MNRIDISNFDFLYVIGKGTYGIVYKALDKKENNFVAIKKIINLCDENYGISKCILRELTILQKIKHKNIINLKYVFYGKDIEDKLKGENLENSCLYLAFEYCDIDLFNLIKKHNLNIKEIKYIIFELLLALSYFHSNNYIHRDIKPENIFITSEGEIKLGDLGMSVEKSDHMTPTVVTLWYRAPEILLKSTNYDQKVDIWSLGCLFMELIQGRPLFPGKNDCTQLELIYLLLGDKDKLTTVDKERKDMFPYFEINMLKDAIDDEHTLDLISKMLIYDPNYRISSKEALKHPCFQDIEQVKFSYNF
SMILES,growth inhibition [1],inhibition [2] [%],inhibition [3] [%],growth inhibition [4],outcome [5],outcome [6],outcome [7],outcome [8]
Cc1ncccc1C(=O)Nc1cccc(-c2cccc(-c3nc4ccc(C(F)(F)F)cc4[nH]3)c2)c1,30%,34,1,96% (active),inactive,inactive,inactive,inactive
Nc1ccn([C@@H]2O[C@H](COC(c3ccccc3)(c3ccccc3)c3ccccc3)[C@@H](O)[C@@H]2O)c(=O)n1,2%,26,1,93% (active),inactive,inactive,inactive,inactive
COc1cc(F)c2ncc(Cl)c([C@@H](O)CN3CCC(NCc4ccc5c(n4)NC(=O)CO5)CC3)c2c1,100% (active),12,1,101% (active),inactive,inactive,inactive,inactive
